This is a sample that favours compounds with a hit; in the whole collection about 4.3% have one here.
BoNT-F LC inh = blocks Botulinum neurotoxin F light chain protease. Multiplex microsphere protease cleavage assay, flow cytometry. inhibition, % at 10 µM. 360,000 tested, 0.22% active. AID 588497; in the data active = inhibition above about 35%, passing the limit was not always enough; inconclusive = no clear call, values can overlap the other calls
BoNT-A LC inh2 = BoNT A light chain protease inhibition; multiplex microsphere protease substrate cleavage, flow cytometry; inhibition, % at 10 µM; 360,000 tested, 0.17% active; AID 588499
MazF activator = MazEF (E. coli) toxin RNase activation. P0AE70. FAM/BHQ RNA-DNA oligo cleavage fluorescence, 5 h. activation, % at 20 µM. 350,000 tested, 0.32% active. AID 504720; in the data active = activation above about 50%
Bead autofluor = flagged as autofluorescent in microsphere protease counterscreen; compound autofluorescence counterscreen, microsphere flow cytometry; active compounds read high; fluorescence intensity (concentration not given with the values); 360,000 tested, 3.1% active; in the data active = fluorescence intensity above about 16000; inconclusive = no clear call, values can overlap the other calls
Anthrax LF inh2 = inhibitors of Bacillus anthracis lethal factor protease. AID 588501. 360,000 tested, 0.12% active. inhibition, % at 10 µM. multiplex microsphere protease cleavage assay, LF. P15917
PfHsp40 yeast = rescue of PfHsp40-mediated yeast toxicity; S. cerevisiae expressing PfHsp40, growth rescue, ATP luminescence; growth rescue, % at 12.5 µM; 340,000 tested, 0.68% active; AID 504582; in the data active = growth rescue above about 28%, passing the limit was not always enough; inconclusive = no clear call, values can overlap the other calls;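 note: yeast W303a lacking pdr1 and pdr3 grown in galactose medium; growth measured after three days at 30 °C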
Large screens that a line does not name were inactive. Cut-off read from the data, not from the text of the source, unless noted: active = inhibition above about 30%; inconclusive = no clear call, values can overlap the other calls; inactive = below that.

Cc1nccc(-c2cccc(NC(=O)c3ccccc3Cl)c2)n1	none
COc1ccc(-c2noc(-c3ccccc3C(=O)Nc3cccnc3)n2)cc1	none
Cc1ccc(O)c(-c2cc(-c3cccc(F)c3)n[nH]2)c1	PfHsp40 yeast inconclusive
COC(=O)c1cc(NC(=O)CCc2c(C)nc3ncnn3c2C)cc(C(=O)OC)c1	Bead autofluor 17830
O=C(Cn1nnc(-c2ccccc2)n1)NCc1ccco1	none
COc1ccc(CNC(=O)CN(Cc2ccc(Cl)cc2)S(=O)(=O)c2ccccc2)cc1	Bead autofluor 24986
Cc1cc(C)n(C(=O)c2c([N+](=O)[O-])c(C)nn2C)n1	Bead autofluor 24146
O=C(NC(=O)c1cccc(F)c1)Nc1nc(-c2ccc(F)cc2)cc(C(F)(F)F)n1	none
Cc1ccnc(NC(c2ccccc2)c2ccc3cccnc3c2O)c1 (stereo not drawn)	PfHsp40 yeast 154
CCOc1ccccc1NC(=O)C(c1ccccc1)N1CCN(CC(=O)N2CCCC2)CC1 (stereo not drawn)	none
CCOC(=O)N1CCC(NC(=O)c2cc(C)c3c(C)nn(-c4ccccc4)c3n2)CC1	Bead autofluor 19067
O=C(Nc1ccc(F)cc1)c1oc2ccccc2c1NC(=O)C1CC1	none
Cc1ccc(-c2cn(-c3ccccc3)c(SCC(=O)NC3CCS(=O)(=O)C3)n2)cc1C (stereo not drawn)	none
COc1ccc(C(CNC(=O)c2cccc(S(=O)(=O)N(C)c3ccccc3)c2)N2CCCC2)cc1 (stereo not drawn)	Bead autofluor 59722
CSc1nc(NCCN(C)C)c2sc3nc(-c4ccco4)c4c(c3c2n1)CCC4	none
CCCNC(=O)c1cc(C2CCCN(S(=O)(=O)c3cccc4cccnc34)C2)on1 (stereo not drawn)	none (no result: MazF activator, PfHsp40 yeast)
O=c1c2ccccc2nc(SCc2cc(F)cc3c2OCOC3)n1Cc1ccco1	Bead autofluor 24180
Cc1cccc(C(=O)NCc2nnc(SCC(=O)NC3CCCC3)n2C)c1	none
O=C(CC1CC2CCC1C2)N1CCN(S(=O)(=O)c2ccccc2F)CC1 (stereo not drawn)	none
CC(C)C(=O)Nc1cccc(C(=O)NCCc2ccc(S(N)(=O)=O)cc2)c1	BoNT-A LC inh2 inconclusive, Bead autofluor 20300
O=C(CCSc1ccc(Br)cc1)c1ccc(O)cc1	PfHsp40 yeast 537
C(=N\N1CCN(Cc2cccc3ccccc23)CC1)/c1cccnc1	Bead autofluor 20176
CCn1c(SC(=O)NC2CCCCC2)nnc1-c1cccs1	Bead autofluor 16821
Cn1nc(-c2ccccc2)nc1-c1ccccc1	none
Cc1c(C(=O)NCc2ccc([N+](=O)[O-])cc2)sc(=O)n1Cc1ccc2c(c1)OCO2	none (no result: MazF activator, PfHsp40 yeast)
O=C1CC[C@@]23CCCN2C(=O)CCCC3C1 (stereo partly drawn)	none
CN1CCN(C(=O)CCCOc2ccc(Cl)cc2Cl)CC1	Bead autofluor 17214
Cc1cccc(C)c1OCC(=O)NCc1nnc(SCC(=O)NC2CCCCC2)n1C	BoNT-A LC inh2 inconclusive, Bead autofluor 22773
CC(=O)NC(CC(=O)OCC(=O)NCCc1ccccc1)c1ccccc1 (stereo not drawn)	BoNT-F LC inh inconclusive
CCN(CC)c1ccc(/C=C2\CCC(/C=C(\C#N)C(=O)Nc3ccccc3F)=C2N2CCOCC2)cc1	BoNT-A LC inh2 40
CSc1nnc(-c2cccs2)n1-c1ccccc1	Bead autofluor 20664
CCOc1ccc(C=NNC(=O)c2cccc3ccccc23)cc1OCC	none
COc1ccccc1CNC(=O)[C@H](C)NC(=O)C1CCN(C(=O)[C@H](CCSC)NC(=O)OC(C)(C)C)CC1	none
CCOc1cccc2cc(-c3csc(NC(=O)CCC(=O)N4CCC(C)CC4)n3)c(=O)oc12	Bead autofluor 22950
O=C(CSc1nnc(-c2cccnc2)n1Cc1ccco1)Nc1nc(-c2ccc(F)cc2)cs1	Bead autofluor 20486
CCOc1ncccc1C(=O)Nc1ccc2c(c1)OCCCO2	none
CC(=O)c1ncnn1CC(=O)c1ccc(Cl)cc1Cl	Bead autofluor 22669
CCOC(=O)c1sc(NC(=O)CSc2nc3c(cc2C#N)CCCCCC3)c(C#N)c1C	BoNT-A LC inh2 inconclusive, Bead autofluor 17520
CC1CCN(C(=O)COC(=O)CCC(=O)c2ccc(Cl)cc2)CC1	none
CC(C)[C@H](CN1CCC[C@H]1CN1C(N)=NC[C@@H]1Cc1ccccc1)N1C[C@@H](Cc2ccccc2)N(CCc2ccc(Cl)c(Cl)c2)C1=N	PfHsp40 yeast 35.4
Cc1nn(CC(=O)Nc2ccc3c(c2)nc(CCN2CCCCC2)n3C)c(=O)c2ccccc12	Bead autofluor 20530
O=C(CN(Cc1ccco1)C(=O)c1cc(=O)[nH]c2ccccc12)Nc1ccccc1C(F)(F)F	Bead autofluor 16502
Cn1c(C(=O)N2CCN(c3nc4ccccc4s3)CC2)cc2sccc21	Bead autofluor 19151
C[C@H]1CN([C@@H](C)CO)C(=O)CCCn2nncc2CO[C@H]1CN(C)S(=O)(=O)c1ccc(-n2cccn2)cc1	none (no result: PfHsp40 yeast)
COc1ccc(Cl)cc1NC(=O)COC(=O)C1CC(=O)N(Cc2ccccc2)C1 (stereo not drawn)	none (no result: BoNT-F LC inh, BoNT-A LC inh2, Bead autofluor, Anthrax LF inh2)
CCOC(=O)C1=NN(c2ccccc2)C(=O)/C1=C\c1ccc(N(C)C)cc1	PfHsp40 yeast 81.3
Cc1ccc(-c2cc(-c3cccc(F)c3)n[nH]2)c(O)c1	PfHsp40 yeast 65.6
Cc1ccnc(NC(c2ccsc2)c2ccc3ccc(C)nc3c2O)c1 (stereo not drawn)	PfHsp40 yeast 250
N/C(=N\NS(=O)(=O)c1ccccc1Cl)c1ccccn1	none
Cc1ccc(S(=O)(=O)N2CCOCC2)cc1NC(=O)COC(=O)CSc1ccc(Br)cc1C	Bead autofluor 22185
COc1ccccc1NC(=O)C(C)OC(=O)C1CC(=O)N(Cc2ccco2)C1 (stereo not drawn)	none (no result: PfHsp40 yeast)
COC(=O)[C@@]1(C)[C@H]2C(=O)N(Cc3ccccc3)C(=O)[C@H]2[C@H]2CN=C(SCC(=O)c3ccccc3)N21	none
O=C(OCC#CCSc1nnc(-c2ccccc2)o1)c1cccs1	Bead autofluor 17034
COc1ccc(CN(CCC#N)C(=S)NC(=O)c2ccccc2)cc1	none
O=C(NCCC1CCCCN1S(=O)(=O)c1ccc(F)cc1)C(=O)NCCN1CCOCC1 (stereo not drawn)	none
COc1ccccc1NS(=O)(=O)c1ccc(C(=O)N2CCCC(C(F)(F)F)C2)cc1 (stereo not drawn)	none
CC1CCCCC1NC(=O)CCCn1c(=S)[nH]c2ccccc2c1=O (stereo not drawn)	none
CCOC(=O)c1cnn(CCOC(=O)c2ccccc2F)c1NC(=O)c1ccccc1F	none
COC(=O)c1nn(-c2ccc(OC)cc2)c(=O)cc1Oc1cccc(Cl)c1	BoNT-A LC inh2 inconclusive, Bead autofluor 20164
COc1cc(N(C(=O)Cc2cccs2)C(C(=O)NC2CCCCC2)c2cccc(OC)c2OC)ccc1-n1cnnn1 (stereo not drawn)	none
Cc1cccc(OCc2n[nH]c(=S)o2)c1	Bead autofluor 24801
CCNS(=O)(=O)c1ccc(CCC(=O)N2CCC(C)CC2)cc1	none
CCCc1ccc(OCc2ccc(C(=O)N3CCN(c4ccccn4)CC3)o2)c(OC)c1	BoNT-A LC inh2 inconclusive, Bead autofluor 23006
O=C1c2ccccc2C(=O)N1CCCn1c2ccc(Cl)cc2c2nc3ccccc3nc21	none
CCN1C[C@@H]2[C@@H]3C(=O)N(C)C(=O)[C@@H]3[C@](C)(C1=O)N2C(=O)c1ccc(Br)cc1	none
Cc1nn(C)c2nc(-c3cccs3)cc(C(F)(F)F)c12	none
Cc1ccc2ccc(C(Nc3ccccn3)c3ccccc3)c(O)c2n1 (stereo not drawn)	none

High-throughput results: PubChem, several laboratories
